# Columns and labels:
# Experiment in all cases: PBM binding z-score (relative to random genomic background probes); higher = stronger binding; sequences stand for … in GC…GCGATTGACAGCGTAGAATGAAGG
# [1] = system: PPARg:RXRa DBDmut IVT, anti-RXR (DBD mutation: RXRa K156A/R161A, NR concentration 270 nM, RXRa partner concentration 90 nM)
# How it was run: (§1)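 On custom Agilent 4×180K arrays, double-stranded probes with 34-nt variable regions carried direct-repeat seeds, single-nucleotide variants, half-site ablations or random human genomic background. Ligand-free nuclear receptor dimers were applied for 1 h, and binding was read with antibodies against each partner (one per run). Binding z-scores come from regression-normalized fluorescence, with the random background probes as reference.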
# [2] = system: PPARg:RXRa IVT, anti-PPARg (NR concentration 270 nM, RXRa partner concentration 90 nM)
# How it was run: as §1
# [3] = system: PPARg DBDmut:RXRa IVT, anti-PPARg (DBD mutation: PPARg1 K132A/R137A, NR concentration 270 nM, RXRa partner concentration 90 nM)
# How it was run: as §1
# [4] = system: PPARg DBDmut IVT, anti-PPARg (DBD mutation: PPARg1 K132A/R137A, NR concentration 270 nM)
# How it was run: as §1
# [5] = system: PPARg homodimer (NR concentration 180 nM)
# How it was run: as §1
# [6] = system: PXR:RXRa (NR concentration 270 nM, RXRa partner concentration 90 nM)
# How it was run: as §1
# [7] = system: PXR homodimer (NR concentration 270 nM)
# How it was run: as §1
# [8] = system: RARa:RXR (NR concentration 270 nM, RXRa partner concentration 90 nM)
# How it was run: as §1
# [9] = system: RARa homodimer (NR concentration 270 nM)
# How it was run: as §1
# [10] = system: RARb:RXRa (NR concentration 270 nM, RXRa partner concentration 90 nM)
# How it was run: as §1
# [11] = system: RARb homodimer (NR concentration 270 nM)
# How it was run: as §1
# [12] = system: RARg:RXRa (NR concentration 270 nM, RXRa partner concentration 90 nM)
# How it was run: as §1
# [13] = system: RARg homodimer (NR concentration 270 nM)
# How it was run: as §1
# [14] = system: RXRa DBDmut IVT, anti-RXR (DBD mutation: RXRa K156A/R161A, NR concentration 90 nM)
# How it was run: as §1
# [15] = system: RXRa homodimer (NR concentration 180 nM)
# How it was run: as §1
# [16] = system: THRa:RXRa (NR concentration 90 nM, RXRa partner concentration 90 nM)
# How it was run: as §1
# [17] = system: THRa homodimer (NR concentration 90 nM)
# How it was run: as §1
# [18] = system: VDR:RXRa (NR concentration 270 nM, RXRa partner concentration 90 nM)
# How it was run: as §1
# [19] = system: VDR homodimer (NR concentration 270 nM)
# How it was run: as §1
Sequence,PBM binding z-score [1],PBM binding z-score [2],PBM binding z-score [3],PBM binding z-score [4],PBM binding z-score [5],PBM binding z-score [6],PBM binding z-score [7],PBM binding z-score [8],PBM binding z-score [9],PBM binding z-score [10],PBM binding z-score [11],PBM binding z-score [12],PBM binding z-score [13],PBM binding z-score [14],PBM binding z-score [15],PBM binding z-score [16],PBM binding z-score [17],PBM binding z-score [18],PBM binding z-score [19]
GCGACTGGGACAAAGCAGGTTACCATAAGGTTGG,2.44,1.83,-0.413,-1.3,0.0292,0.0506,-0.224,0.493,-0.37,0.0729,0.587,0.308,0.367,-0.523,0.419,1.59,0.162,-0.0797,-0.161
ATCGAAAGGTCGTGAGGTGCGTATACAGAAAGGC,0.0193,1.75,0.734,0.404,1.37,2.98,0.197,3.01,0.318,3.85,2.59,4.2,3.57,1.16,4.65,2.45,-0.17,6.03,1.59
TTACCTAGGTGAAGGTCGTTGATCCCTCTGTAGA,2.92,3.84,0.00137,-0.113,0.298,1.16,0.136,1.48,-0.66,1.45,1.21,0.824,0.525,-0.143,1.29,1.9,0.379,1.06,0.61
CCTCGGAGGAGAACAGGAGGTCAGAGCTGCCAGA,-0.418,0.248,-1.26,-1.78,1.58,1.87,0.761,2.19,0.495,1.95,2.87,2.04,1.63,-0.274,1.76,2.21,0.793,1.29,0.851
GCTGCTAGGTCAGGTTGGTCAGCGAACGGGTACG,2.7,2.09,0.222,-1.25,0.933,0.281,-0.36,0.76,-0.581,3.31,2.73,2.68,4.03,0.514,1.11,1.8,0.422,0.566,0.896
CGTCAAAGTTCAAGGTAACGTGACAGAAAGCAGC,0.641,2.15,0.0239,0.308,2.16,4.21,2.13,3.56,1.05,5.08,3.72,5.21,5.97,4.54,4.26,2.99,1.08,3.71,3.04
CCGAGTAGGTTATGGGGCATTCGGGCAACGGTGA,2.83,3.88,-0.19,-0.259,0.492,0.00674,-0.383,0.377,-0.149,1.1,1.46,0.533,0.653,-0.483,0.797,0.415,0.172,-0.16,-0.175
AATACAGGGTCATCATAGGCCAGAGTACGCACAG,2.62,3.98,1.5,0.916,1.8,4.42,1.01,4.65,1.25,4.25,3.57,5.66,5.42,3.54,6.89,4.39,1.78,5.14,3.46
AGAATGAGGTTACCAAAGCTCAGGGAAACGCTTG,3.42,3.11,0.652,0.289,0.125,0.966,-0.338,1.77,-0.239,2.15,0.544,1.91,1.54,1.04,2.62,2.83,0.864,0.99,-0.0119
TCAGACAGGTGAAGGTAACTCTGGTACGCAGTCG,2.58,0.996,0.246,-0.784,0.246,0.678,0.0805,0.872,0.122,1.07,0.721,0.492,0.535,1.03,0.951,1.01,0.16,0.577,0.154
TGAATGAGGTTATAAGATCATGGAACGTTGCAAA,1.37,2,1.44,0.209,-0.119,1.1,-0.359,1.96,-0.439,1.13,0.204,1.76,0.935,0.832,2.42,1.71,0.0513,1.44,0.42
GCTAGTTGGTCAGTAAAAGGTCACACGCCGGTCG,1.06,3.13,-0.186,0.255,3.94,5.06,0.982,6.11,1.93,4.53,5.37,5.72,5.2,0.626,5.46,3.72,1.66,3.87,1.85
CAAACTAGGTCACCGGAAGGTCAAATTCCGCATG,8.5,8.8,3.05,2.87,7.39,6.11,2.46,7.62,3.35,5.12,5.55,8.17,7.31,2.13,6.55,4.58,3.11,5.9,2.93
CGTCCAAGGTCAAAGGTGAGTGAAGAGATGACGG,4.29,5.13,0.48,-0.248,2.01,5.5,1.01,7.17,1.07,5.55,4.48,6.91,6.63,3.77,8.39,4.4,2.28,4.94,2.92
CCTTACGGGTCGCTCCAGGTTATAGCATCGGAGT,0.145,0.244,-1.18,-0.791,0.495,1.93,-0.171,1.02,-0.313,1.22,1.07,0.907,1.08,0.0194,1.14,4.18,0.109,1.1,0.177
